Several values for one entry are separate records, joined by “and”; a condition that tells them apart may be missing. Equal values may be shown once. The campaign covered roughly 420,000 compounds. About 75 (0.02%) were called active. Calls follow the shape of the dose curve; as a rule, active = well fitted activation curve with a large enough effect; inconclusive = small, poorly fitted or top-dose-only effect; inactive = no such curve, though single readings can be large or run the other way. For the sample, actives were picked, then their nearest neighbours and some compounds at random.
Potency is read from the fitted curve at half-maximal effect.

A short description of the experiment: qHTS for Inducers of the Endoplasmic Reticulum Stress Response (ERSR) in Human Glioma: qHTS. Also: nearly all actives have a fitted effect of over 35% in size. As to activation: % of control where 0% means no effect. To be noted: U87-MG GRP78 promoter luciferase reporter, 16 h; activation: hits give high values. From the text: Primary protein unfolding takes place for many diseases, including diabetes and hypoxia, , and triggers a reaction in the cells called ER stress response (ERSR). ). ERSR is designed as a repair mechanism, but ultimately leads to cell death via apoptosis if conditions triggering protein unfolding persist (1). The molecular clue to ERSR activation is the enhancement of the expression of key molecular chaperones, including the glucose regulated protein (GRP) 78. GRP78 is the main sensor for protein folding and the main actuator of the ERSR.
In a collaboration between the Southern Research Institute and the NIH Chemical Genomics Center, a cell based screen was developed that reliably uses GRP78 as a sensor to identify small molecules as inducers of ERSR. In resting conditions, GRP78 binds proteins and acts as a natural repressor. Once unfolded proteins are present in the ER, GRP78 releases some of the repressors and binds to the unfolded proteins. The release of the repressors executes the ERSR program. Using a human glioma cell line in a miniaturized, luminescent format, a high-throughput screen was developed to identify actuators of the ERSR.
(1) Soboloff, J. and S. A. Berger (2002). "Sustained ER Ca2+ depletion suppresses protein synthesis and induces activation-enhanced cell death in mast cells." J Biol Chem 277(16): 13812-20.
NIH Chemical Genomics Center [NCGC]
NIH Molecular Libraries Probe Centers Network [MLPCN]
Assay Submitter (PI): Maurizio Grimaldi, Southern Research Institute
Stable transfected human glioma cell line, U87-MG, are dispensed at density 1000 cells/well into Greiner white solid bottom 1536-well assay plates. Compounds are transferred via Kalypsys pin tool equipped with 1536-pin array (10nl slotted pins, V&P Scientific, San Diego, CA). The assay plates will be incubated for 16 hours and developed by adding appropriate quantities of the Promega Bright Glo reagent. The plates will be incubated at room temperature for 10 minutes prior to being transferred into a ViewLux high-throughput CCD imager (PerkinElmer), wherein end-point measurements of luminescence are acquired.
On the technique in general: qHTS replaces the single test concentration by a dilution series.
On to `C=C(C)C1CC=C(C)C(O)C1` (stereo not drawn), for which the Potency was 11.2 µM (active).
In the case of `Cc1cc(-c2ccnc(-n3ncc(C(=O)NC(C)(C)CO)c3C3CC3)n2)c(C)s1`, the activation was -3.21% (inactive).
Still for that read-out and setting: the value for `COc1ccc(CCNc2ncnc3sc(C(=O)N4CCCC4)c(C)c23)cc1OC` was -0.648% (inactive).
Turning to `CCOC(=O)Cc1cccc(-c2cc(CCCCCCc3ccc(O[C@H]4O[C@H](COC(C)=O)[C@@H](OC(C)=O)[C@H](OC(C)=O)[C@@H]4OC(C)=O)c(-c4cccc(CC(=O)OCC)c4)c3)ccc2O[C@H]2O[C@H](COC(C)=O)[C@@H](OC(C)=O)[C@H](OC(C)=O)[C@@H]2OC(C)=O)c1`, the activation is -3.38% (inactive).
Regarding `COc1c(O)cc2oc(-c3ccc(O)c(O)c3)cc(=O)c2c1O`, the Potency is 20 µM (active).
As for `COc1ccccc1-c1ccnc(-n2ncc(C(=O)NCCCN3CCOCC3)c2C)n1`, the activation is -5.22% (inactive).
For `C=C1C(=O)C23C(O)C1CCC2[C@]12COC3(O)C(O)C1C(C)(C)CC[C@H]2O` (stereo partly drawn), the activation was -12.5% (inactive).
The same measure, in the same setting: as for `O=C(NCC1(N2CCCCC2)CCCCC1)c1ccc(NS(=O)(=O)c2ccc(F)cc2)cc1`, the figure is -3.09% (inactive); as for `Cc1c(O)cc2c(c1C)O[C@](C)(CCC[C@H](C)CCC[C@H](C)CCCC(C)C)CC2`, -2.5% (inactive).
As to `COc1ccnc(C[S@@](=O)[C@@H]2Nc3ccc(OC(F)F)cc3N2)c1OC`, the activation was -1.51% (inactive).
For `CCC1CN(CCNC(=O)c2cccc(C)n2)Cc2cc(OC)ccc2O1` (stereo not drawn), the activation is -0.701% (inactive).
The same measure, in the same setting: as for `COc1ccccc1C(=O)N[C@@H]1c2ccccc2C2(CCN(Cc3nc(C(C)C)cs3)CC2)[C@H]1O`, the figure is -7.22% (inactive); as for `CC(C)[C@@H](OCc1ccccc1)[C@H](C)/C=N\OC[C@@H](C)[C@H](OCc1ccccc1)C(C)C`, -2.4% (inactive).
The same measure, in the same setting: the value for `CCc1noc(C)c1C(=O)NCCN1Cc2cc(OC)ccc2OC(CC)C1` (stereo not drawn) was -4.48% (inactive); that for `CCC1CN(CCNC(=O)c2ccsc2)Cc2cc(OC)ccc2O1` (stereo not drawn) was -2.11% (inactive).
Consider `CC(=O)c1ccc(F)c(-c2cc(C)cc3c2OC(CNC(=O)Cc2c[nH]c4ccccc24)C3)c1` (stereo not drawn), for which the activation is 0.07% (inactive).
Same read-out and setting: the value for `CC(C)N1C[C@@H](NCc2ccccc2O)C[C@H]1C(=O)N1CCN(c2cccc(C(F)(F)F)c2)CC1` was -4.06% (inactive); that for `O=C(CN1Cc2ccccc2OC(c2ccccc2)C1)N1CCCCC1c1cccnc1` (stereo not drawn) was 0.385% (inactive); that for `COC(=O)C1CCCCN1Cc1ccc2c(c1)CN(Cc1cc(OC)c3c(c1)OCO3)CCO2` (stereo not drawn) was 0.195% (inactive).
For the compound `COc1ccc(C2CC(=O)c3c(O)cc(OC4OC(COC5OC(C)C(O)C(O)C5O)C(O)C(O)C4O)cc3O2)cc1O` (stereo not drawn), the activation is -4.13% (inactive).
In the case of `COc1cccc(-c2cc(=O)c3cc(NC(=O)c4ccc(C)cc4)ccc3[nH]2)c1`, the activation is -1.6% (inactive).
The same measure, in the same setting: as for `O=C(O)c1ccc(/C=C2/SC(=S)N(c3cccc(C(F)(F)F)c3)C2=O)cc1`, the figure is 2.71% (inactive); as for `COc1ccc(C(=O)N2CCC3(CCCN(C(c4ccccc4)c4ccccc4)C3)CC2)cc1`, -2.87% (inactive).
The same measure, in the same setting: as for `O=C1OCCC=C1[C@@H](O)CCc1ccccc1`, the figure is 3.05% (inactive); as for `CN(Cc1cccc2ncccc12)C(=O)c1cnn(-c2nccc(-c3ccccc3F)n2)c1C1CC1`, -10.9% (inactive).
The same measure, in the same setting: the value for `CC(=O)OCC1OC(C#CCCCc2ccccc2)C=CC1OC(C)=O` (stereo not drawn) was -2.84% (inactive) and 1.87% (inactive); that for `O=C1NC(CC(=O)N2CCC(n3c(C4CCC4)nc4cccnc43)CC2)c2ccccc21` (stereo not drawn) was -7.83% (inactive); that for `Cc1cccc(CNC(=O)c2cnn(-c3nccc(-c4ccccc4F)n3)c2C2CC2)n1` was -2.43% (inactive).
As for `C#CCC(C(=O)OC)(C(=O)OC)C(C[N+](=O)[O-])c1ccccc1` (stereo not drawn), the activation is -5.05% (inactive).
On to `C(=Nc1ccc(/C=C/c2ccnc3ccccc23)cc1)Nc1ccc(/C=C/c2ccnc3ccccc23)cc1`, for which the activation was -10.1% (inactive).
As to `CCC(C)C1OC2(C=CC1C)CC1CC(C/C=C(/C)C(OC3CC(OC)C(OC4CC(OC)C(NC(C)=O)C(C)O4)C(C)O3)C(C)/C=C\C=C3\COC4C(O)C(C)=CC(C(=O)O1)C34O)O2` (stereo not drawn), the activation was -10.3% (inactive).
With `CC(C)CN1CCc2nc(-c3ccccc3)c3c(c2C1)COC(C)C3` (stereo not drawn), the activation was -2.93% (inactive).
On the same count and under the same terms, as for `COc1ccc2c(c1)NC(=O)C2CC(=O)N1CCOc2c(cc(-c3cnc4ccccc4c3)cc2OC)C1` (stereo not drawn), the figure is -6.72% (inactive); as for `COc1ccccc1C(=O)N[C@@H]1c2ccccc2C2(CCN(C(=O)c3csnn3)CC2)[C@H]1OC`, 0.874% (inactive); as for `C[C@H]1CC[C@H](C(=O)O)N[C@@H]1c1ccc(C#Cc2ccccc2)cc1`, -4.8% (inactive).
With `Cc1nc2cc(NC(=O)[C@@H]3C[C@@H](Sc4ccccn4)CN3Cc3ccccc3C)ccc2s1`, the activation is -3.4% (inactive).
With `O=C(C(=O)N1CCOc2ccc(CN3CCN(Cc4ccccn4)CC3)cc2C1)c1ccccc1`, the activation was -4.17% (inactive).
On the same count and under the same terms, the value for `Cc1c(C(=O)NCC2CCCN(C)C2)cnn1-c1nccc(-c2ccco2)n1` (stereo not drawn) was -1.59% (inactive); that for `COc1ccc(/C=C/NC(=O)c2ccc(OC)cc2)cc1` was -1.95% (inactive); that for `COc1cc(=O)n2c(c1C(=O)NC(C)c1ccco1)CCN(Cc1cc(C)cc(C)c1)CC2` (stereo not drawn) was -3.17% (inactive).
As for `CC1=C(/C=C/C(C)=C/C=C/C(C)=C/C=C/C=C(C)/C=C/C=C(C)/C=C/C(=O)[C@]2(C)C[C@@H](O)CC2(C)C)C(C)(C)C[C@H](O)C1`, the activation is -0.817% (inactive).
Turning to `COc1cc(C)c(CN2CCc3nnc(C(C)NC(=O)c4cccnc4)n3CC2)cc1C` (stereo not drawn), the activation was -0.402% (inactive).
For `COc1ccc(CN(C)CCn2cc(C(=O)N3CCSCC3)nn2)cc1C`, the activation is -2.77% (inactive).
On the same count and under the same terms, the value for `COc1ccccc1C1CN(CCNC(=O)C2=CCCC2)Cc2ccccc2O1` (stereo not drawn) was -2% (inactive); that for `CC1(C)[C@H](O[C@H]2O[C@H](C(=O)O)[C@@H](O)[C@H](O)[C@H]2O[C@@H]2O[C@H](C(=O)O)[C@@H](O)[C@H](O)[C@H]2O)CC[C@@]2(C)[C@H]1CC[C@]1(C)[C@H]2C(=O)C=C2[C@H]3C[C@@](C)(C(=O)O)CC[C@]3(C)CC[C@]21C` was -2.51% (inactive).
Still for that read-out and setting: as for `Cc1cnc(C(=O)N2CCOc3ccc(CN4CCCC(C(=O)c5cccnc5)C4)cc3C2)[nH]1` (stereo not drawn), the figure is -3.36% (inactive); as for `O=c1cc(-c2ccc(O)cc2)oc2c(-c3cc(-c4cc(=O)c5c(O)cc(O)cc5o4)ccc3O)c(O)ccc12`, -1.39% (inactive); as for `C[C@@H]1O[C@@H](OC[C@H]2O[C@@H](Oc3c(-c4cccc(O)c4O)oc4cc(O)cc(O)c4c3=O)[C@H](O)[C@@H](O)[C@@H]2O)[C@H](O)[C@H](O)[C@H]1O`, -4.32% (inactive).
The same measure, in the same setting: as for `COc1cccc(CN2CCC3(CC2)c2ccccc2[C@@H](NC(=O)c2ccccc2OC)[C@@H]3O)c1`, the figure is -2.93% (inactive).
As for `O=C(c1ccncc1)N1CCC2(CCCN(C(c3ccccc3)c3ccccc3)C2)CC1`, the Potency is 35.5 µM (active).
For `COc1cc(=O)n2c(c1C(=O)NC(C)c1ccco1)CCN(C(=O)c1cn3ccc(C)cc3n1)CC2` (stereo not drawn), the activation is -2.08% (inactive).
For `CO[C@H]1COC(=O)[C@H](Cc2ccccc2)NC(=O)C/C=C\[C@@H](C)[C@H](OC)COC(=O)C/C=C\[C@@H]1C`, the activation is -4.82% (inactive).
Still for that read-out and setting: the value for `CCCNC(=O)OC[C@@H]1O[C@H](c2ccccc2)C=C[C@@H]1Oc1ccc(OC)cc1` was -2.78% (inactive); that for `CCOC(=O)N1CCN(Cc2ccc3c(c2)CN(C(=O)c2cccc(-n4cccn4)c2)CCO3)CC1` was -2.17% (inactive).
Same read-out and setting: as for `COc1ccc(CN2CCC3(CCC(CNC(=O)c4ccco4)O3)CC2)cc1OC` (stereo not drawn), the figure is 0.172% (inactive).
Same read-out and setting: as for `Cn1c(=O)c(CCc2ccccc2)nc2cnc(Nc3ccccc3)nc21`, the figure is -3.93% (inactive).
Take `CC(CCC(=O)O)C1CCC2C3C(O)C[C@@H]4CC(O)CC[C@@]4(C)C3CC[C@@]12C` (stereo partly drawn): the activation was -5.26% (inactive) and -4.28% (inactive).
On to `COc1ccc(-n2c(CNC(=O)c3cc(C(F)(F)F)ccc3Cl)nnc2SC)cc1`, for which the activation was -6.93% (inactive).
With `Cc1ccc(C(=O)Nc2cccc(-c3nc(CNC(=O)c4ccccc4-n4cccn4)c(C)o3)c2)s1`, the activation was -4.42% (inactive).
Regarding `COC(=O)C(C(=O)OC)[C@@H]1CCCC(=O)C1`, the activation is -5.46% (inactive).
Still for that read-out and setting: the value for `Cc1ccc(Cn2cnc3c(cnn3C(C)(C)C)c2=O)c(F)c1` was -6.82% (inactive).
`COc1ccccc1-c1ccc(C(=O)N(C)C(C)c2ccon2)c(N2CCN(c3ccccc3F)CC2)n1` (stereo not drawn): the activation was -4.71% (inactive).
On the same count and under the same terms, as for `Cc1cnc(-n2ncc(C(=O)N3CCN(C(C)C)CC3)c2-c2ccco2)nc1-c1ccc(F)cc1`, the figure is -4.71% (inactive).
On the same count and under the same terms, the value for `CCOCCOC(=O)C(C)Oc1ccc(Oc2ncc(C(F)(F)F)cc2Cl)cc1` (stereo not drawn) was 3.45% (inactive); that for `CCS(=O)(=O)Nc1cc(C(=O)N2C[C@@H](C)O[C@@H](C)C2)c2c(c1)nc(-c1ccccc1)n2C` was -5.69% (inactive).
`COc1ccc(CN2CCOc3c(cc(-c4ncc(C(F)(F)F)cc4Cl)cc3OCC3CCCO3)C2)c(O)c1` (stereo not drawn): the activation was -0.626% (inactive).
Same read-out and setting: the value for `Cc1cc(C)cc(CN2CCc3nnc(C(NS(C)(=O)=O)C(C)C)n3CC2)c1` (stereo not drawn) was -4.09% (inactive); that for `CO/N=C(\C(=O)N[C@@H]1C(=O)N2C(C(=O)O)=C(Cn3nnc(C)n3)CS[C@H]12)c1csc(N)n1` was -1.86% (inactive).
With `CN(C)C(=O)[C@@H]1C[C@@H](Sc2nc3ccccc3[nH]2)CN1Cc1ccc(Cl)cc1`, the activation is -3.23% (inactive).
On the same count and under the same terms, the value for `Cc1[nH]c2c(C(=O)NCC3Cc4cccc(-c5cccnc5)c4O3)cccc2c1C` (stereo not drawn) was -3.83% (inactive).
On the same count and under the same terms, as for `CO[C@@H]1COC(=O)[C@H](Cc2ccccc2)NC(=O)C/C=C\[C@@H](C)[C@H](OC)COC(=O)[C@@H](C)NC(=O)C/C=C\[C@H]1C`, the figure is -5.06% (inactive) and -3.17% (inactive); as for `COc1ccc(F)c(CN2CCC3(CCC(CNC(=O)c4ccn(C)n4)O3)CC2)c1` (stereo not drawn), -4.54% (inactive).
For the compound `CC(C)(C)c1ccc(C(=O)C[N+]2(C)CCCc3ccccc32)cc1` (stereo not drawn), the activation was -4.17% (inactive).
